Laboratory results reported in article PMC4336329 (PLoS ONE, 2015).
In all, about 310,000 compounds went through this assay and about 2,200 (0.71%) showed an effect of 50% or more. The effect is printed as a negative number. This is one part of a sample in which strong results are shown more often than they occur.

What follows are compounds tested against human ether-à-go-go-related gene (hERG) potassium channel (human, UniProt Q12809) (assay: primary screen, population patch clamp on CHO cells stably expressing hERG; higher = less effect of the substance).
Chain of human ether-à-go-go-related gene (hERG) potassium channel (Q12809 whole entry, looked up): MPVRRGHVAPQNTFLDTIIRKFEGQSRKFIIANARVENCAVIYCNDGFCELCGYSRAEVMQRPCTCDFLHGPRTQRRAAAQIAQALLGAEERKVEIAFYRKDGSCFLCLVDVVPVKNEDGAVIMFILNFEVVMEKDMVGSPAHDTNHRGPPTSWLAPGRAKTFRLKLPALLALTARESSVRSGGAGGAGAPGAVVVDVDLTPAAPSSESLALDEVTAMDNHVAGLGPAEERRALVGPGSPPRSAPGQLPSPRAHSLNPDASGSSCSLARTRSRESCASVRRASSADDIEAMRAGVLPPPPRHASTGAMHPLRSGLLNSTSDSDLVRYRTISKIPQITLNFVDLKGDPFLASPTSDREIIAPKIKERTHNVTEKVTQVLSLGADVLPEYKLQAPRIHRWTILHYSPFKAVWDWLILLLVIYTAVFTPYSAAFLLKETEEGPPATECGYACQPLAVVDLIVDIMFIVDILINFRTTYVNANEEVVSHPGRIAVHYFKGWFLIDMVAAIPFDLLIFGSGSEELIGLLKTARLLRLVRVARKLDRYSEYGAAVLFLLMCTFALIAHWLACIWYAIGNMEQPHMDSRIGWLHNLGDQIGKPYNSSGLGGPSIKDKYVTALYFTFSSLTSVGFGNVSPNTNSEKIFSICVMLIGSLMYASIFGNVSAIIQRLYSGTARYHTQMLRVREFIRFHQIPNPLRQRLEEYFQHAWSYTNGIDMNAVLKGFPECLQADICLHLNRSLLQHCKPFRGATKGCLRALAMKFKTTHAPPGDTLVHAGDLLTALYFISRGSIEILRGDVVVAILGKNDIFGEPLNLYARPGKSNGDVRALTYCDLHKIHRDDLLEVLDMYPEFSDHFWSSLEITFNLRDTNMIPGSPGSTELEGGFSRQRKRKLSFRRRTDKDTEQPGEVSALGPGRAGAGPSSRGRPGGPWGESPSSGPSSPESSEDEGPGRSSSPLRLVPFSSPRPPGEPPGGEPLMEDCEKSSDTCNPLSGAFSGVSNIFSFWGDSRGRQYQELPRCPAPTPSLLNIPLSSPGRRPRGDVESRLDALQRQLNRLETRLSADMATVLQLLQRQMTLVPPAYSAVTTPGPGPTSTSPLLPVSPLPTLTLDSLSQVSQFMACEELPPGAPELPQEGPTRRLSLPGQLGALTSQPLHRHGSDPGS

Row | SMILES | hERG current change (%, negative = inhibition) at 1uM [%]
1 | Cl.Nc1cc(F)ccc1N1CCCCCC1 | 12.7
2 | O=C(NCCN1CCOCC1)c1cc2cc(Br)ccc2oc1=O | 0.63
3 | CC(C)Cc1ccc(CN2CCCC(NC(=O)c3ccoc3)C2)cc1 (centres unmarked) | -7.26
4 | Cc1ccc(-n2ncc3c2CCCC3NC(=O)c2cnccn2)cc1C (centres unmarked) | 10.3
5 | CC(C)CNC(=O)C1CCN(c2ccc(S(=O)(=O)N3CCOCC3)cc2[N+](=O)[O-])CC1 | -9.02
6 | COc1ccc(-c2nsc(SCC(=O)Nc3ccc4c(c3)OCO4)n2)cc1 | 15
7 | Cc1cccnc1CN1CCN(Cc2nc(Cc3cccc(F)c3)no2)CC1 | 6.2
8 | Cc1ccc2c(c1)NC(=O)C(CC(=O)NCCN(CC(C)C)CC(C)C)O2 (centres unmarked) | 0.19
9 | CCOC(=O)C1(CCc2ccccc2)CCN(CC(O)CO)CC1 (centres unmarked) | 1.26
10 | COC(=O)c1[nH]c2ccc(Cl)cc2c1NC(=O)CCN1CCN(C2CCCCC2)CC1 | -69.5
11 | CCC(C)(C)C1CCc2[nH]nc(C(=O)O)c2C1 (centres unmarked) | 11.9
12 | Cn1c(=O)[nH]c(=O)c2c1nc(SCCO)n2CCCc1ccccc1 | 5.4
13 | COc1ccc(NC(=O)CN2CCCC2)cc1 | 14.6
14 | CCn1c2ccccc2c2cc(NC(=O)CSc3nnc(-c4cccc(Cl)c4)o3)ccc21 | 9.78
15 | CCN1CCCC1CNc1ncnc2c1[nH]c1ccc(Cl)cc12 (centres unmarked) | -85.5
16 | CCN(CC)S(=O)(=O)c1cccc(-c2nnc(SCCOc3ccccc3)o2)c1 | 12.4
17 | Cl.O=C(OCCN1CCOCC1)c1ccc2c(c1)OCCO2 | 8.19
18 | O=C(CSC1=NS(=O)(=O)c2cc(F)ccc2N1)Nc1cccc(F)c1 | 2.39
19 | O=C(ON=C1CCN(c2ccc([N+](=O)[O-])cc2)CC1)c1ccccc1 | -26
20 | CCOC(=O)CSc1cn2c(n1)CCC2 | 14.5
21 | COC(=O)C1CC(Cl)CN1c1ncc(C(F)(F)F)cc1Cl (centres unmarked) | 15.5
22 | CS(=O)(=O)O.c1ccc(-c2ccc3c(c2)c2c4n3CCN=C4CCC2)cc1 | 2.12

Row | SMILES | hERG current change (%, negative = inhibition) at 1uM [%]
23 | O=C(O)C1CC(=O)N(Cc2ccc3c(c2)OCO3)C1 (centres unmarked) | 6.73
24 | CCOC(=O)CCCCC(=O)c1[nH]c(=O)[nH]c1CSc1nnc2c3ccccc3n(C(C)C)c2n1 | -0.434
25 | CCOC(=O)c1c2n(c3c(NCc4ccccc4)ncnc13)CCCC2 | -70.3
26 | O=C(/C=C/c1ccccc1)N(c1ccccn1)C1CCCCC1 | 3.14
27 | C=CCn1c(SCC(=O)Nc2ccc(N3CCOCC3)cc2)nnc1-c1ccco1 | 8.51
28 | CCOc1ccccc1N1CCN(C(=O)c2cccc(S(=O)(=O)N3CCOCC3)c2)CC1 | 10.8
29 | CC(=O)c1cc(CN2CCC(n3nccc3NC(=O)c3ccccc3Cl)CC2)cs1 | -40.5
30 | O=[N+]([O-])c1ccc(N2CCN(C(=S)NCc3ccc(Cl)cc3)CC2)cc1 | 12.9
31 | COc1cccc(NC(=O)C(Sc2nc3ccccc3c(=O)n2CC(C)C)c2ccccc2)c1 (centres unmarked) | 6.46
32 | Clc1ccc(SCCOCCN2CCCCC2)cc1.O=C(O)C(=O)O | -61.1
33 | CCN(c1cccc(C)c1)S(=O)(=O)c1ccc(-c2ccc(=O)[nH]n2)o1 | 12.8
34 | COc1cc(/C=C2\C(=N)N3N=CSC3=NC2=O)ccc1OS(=O)(=O)c1ccccc1 | 6.08
35 | Cc1ccc(Cl)cc1NS(=O)(=O)Cc1ccccc1 | 14.1
36 | CCOCCCn1c(=N)c(C(N)=S)cc2c(=O)n3cccc(C)c3nc21 | -85.5
37 | O=C(NC1CCN(CC(=O)N(c2ccccc2)c2ccccc2)CC1)c1ccc([N+](=O)[O-])cc1 | -78.6
38 | COc1cc(S(=O)(=O)N(Cc2cccnc2)Cc2ccco2)ccc1-n1cnnn1 | -10.7
39 | Brc1ccc(CN2C3=NCCCN3c3ccccc32)cc1.Cl | -55.6
40 | COc1cc(OC)c(NC(=S)NCc2ccc(F)cc2)cc1Cl | 8.5
41 | Cc1ccccc1NC(=O)N1CCN(C/C=C/c2ccccc2)CC1 | 11
42 | CSc1ccccc1C(=O)N1CCC2(CC1)CC(=O)c1ccccc1O2 | -27.2
43 | Cc1ccc(-c2noc(CN3CCCCC3)n2)cc1 | 31.5
44 | Cc1cc(C)c2cc(C(=O)N3CCC(C(=O)c4ccc(F)cc4)CC3)[nH]c2c1 | 8.43
